# Measurements as given in PMC4336329 (PLoS ONE, 2015).
# In all, about 310,000 compounds went through this assay and about 2,200 (0.71%) showed an effect of 50% or more. Effects have a minus sign here. What follows is part of a selection rich in strong results, with near analogues and random picks from the rest.
# Target: human ether-à-go-go-related gene (hERG) potassium channel (human, UniProt Q12809)
# Experiment: primary screen, population patch clamp on CHO cells stably expressing hERG; higher = less effect of the substance
# Sequence of human ether-à-go-go-related gene (hERG) potassium channel (Q12809 whole entry, looked up): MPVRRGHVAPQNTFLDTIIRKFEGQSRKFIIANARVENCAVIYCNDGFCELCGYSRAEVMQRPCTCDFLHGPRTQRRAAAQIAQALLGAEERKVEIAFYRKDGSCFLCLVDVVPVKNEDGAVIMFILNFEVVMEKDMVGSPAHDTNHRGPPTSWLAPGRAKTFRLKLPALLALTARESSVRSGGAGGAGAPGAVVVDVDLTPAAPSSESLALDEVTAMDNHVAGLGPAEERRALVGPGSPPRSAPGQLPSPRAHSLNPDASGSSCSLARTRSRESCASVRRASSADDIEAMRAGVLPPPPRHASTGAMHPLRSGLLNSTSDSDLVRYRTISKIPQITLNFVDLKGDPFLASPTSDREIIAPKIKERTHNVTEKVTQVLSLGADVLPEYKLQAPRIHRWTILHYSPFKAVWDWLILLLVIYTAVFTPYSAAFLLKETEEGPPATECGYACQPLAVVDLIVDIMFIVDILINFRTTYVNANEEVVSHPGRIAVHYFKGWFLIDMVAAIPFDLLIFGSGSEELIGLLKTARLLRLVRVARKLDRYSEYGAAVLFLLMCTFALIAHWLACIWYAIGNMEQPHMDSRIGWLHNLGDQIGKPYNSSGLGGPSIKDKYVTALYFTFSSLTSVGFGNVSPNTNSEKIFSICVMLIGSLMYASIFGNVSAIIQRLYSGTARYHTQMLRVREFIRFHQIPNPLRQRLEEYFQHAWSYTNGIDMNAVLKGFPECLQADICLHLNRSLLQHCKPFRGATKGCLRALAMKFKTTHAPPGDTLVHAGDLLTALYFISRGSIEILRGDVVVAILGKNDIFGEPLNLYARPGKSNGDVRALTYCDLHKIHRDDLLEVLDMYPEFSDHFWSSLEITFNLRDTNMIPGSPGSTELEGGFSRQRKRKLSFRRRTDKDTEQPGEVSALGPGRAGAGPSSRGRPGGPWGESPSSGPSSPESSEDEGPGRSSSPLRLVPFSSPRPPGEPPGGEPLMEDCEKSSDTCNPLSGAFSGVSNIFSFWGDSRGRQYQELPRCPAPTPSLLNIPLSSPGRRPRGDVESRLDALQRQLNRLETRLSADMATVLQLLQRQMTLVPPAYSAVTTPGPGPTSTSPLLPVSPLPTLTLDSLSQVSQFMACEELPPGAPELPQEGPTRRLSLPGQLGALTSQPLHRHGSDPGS
row,SMILES,"hERG current change (%, negative = inhibition) at 1uM [%]"
1,CCS(=O)(=O)N1CCN(Cc2ccc([N+](=O)[O-])cc2)CC1.O=C(O)C(=O)O,9.38
2,COc1ccc(C(c2sc3nc(C)nn3c2O)N2CCN(Cc3ccccc3)CC2)cc1OC (stereo not shown),3.82
3,COc1ccccc1/C(C)=N/NC(=S)NCc1ccccc1,0.32
4,COC(=O)c1cc2sc(Cl)cc2n1CC(=O)Nc1ccc(OC)c(OC)c1OC,-58.5
5,Cn1cnnc1SC(C(=O)Nc1ccc(F)cc1)c1ccccc1 (stereo not shown),4.93
6,Cc1nn2c(-c3ccc(Cl)cc3Cl)nnc2s1,-0.908
7,COc1ccc(C2c3ccc4ccccc4c3Oc3ncn(CCO)c(=N)c32)cc1 (stereo not shown),-61.7
8,O=C(Nc1ccc(F)cc1)C(c1ccccc1)N1CCN(CC(=O)N2CCOCC2)CC1 (stereo not shown),-14.5
9,O=C(CSC(=S)N1CCCCC1)c1c(F)cccc1F,21.7
10,O=C1Nc2ccccc2N=C(c2ccccc2)C1N1CCOCC1 (stereo not shown),18.1
11,COc1ccc(NC(=O)CCn2ccnc2)c(OC)c1,9.53
12,Cc1ccc(NC(=O)C(=O)NCCN2CCN(Cc3ccc([N+](=O)[O-])cc3)CC2)cc1,-53.3
13,Cc1ccc(-c2csc3ncnc(N4CCN(C)CC4)c23)cc1C,10.8
14,CCNc1nc(CSc2ccccc2)nc2sc(C)c(C)c12,6.57
15,O=C(Nc1ccnn1C1CCN(CC2CC=CCC2)CC1)c1ccccc1Cl (stereo not shown),-37.8
16,CCOc1ccc(CCNC(=O)/C=C/c2ccco2)cc1OCC,-170
17,CCOC(=O)N1CCN(C(=O)/C(=C/c2cccs2)NC(=O)c2ccc(OC)c(OC)c2)CC1,-64.7
18,O=C(Nc1ccnn1C1CCN(Cc2ccc(CO)o2)CC1)c1ccccc1,-0.976
19,COc1cccc(NC(=O)NC2(C(F)(F)F)Oc3ccccc3O2)c1,8.19
20,CCN(CC)CCN(C(=O)C1=COCCO1)c1nc2cc(C)cc(C)c2s1.Cl,-36.7
21,Cc1cccn2c(=O)c3cc(C(=O)NC4CCCCC4)c(=N)n(CCN4CCOCC4)c3nc12,-51.7
22,CSCCC(NC(=O)OCc1ccccc1)C(=O)NCc1cccnc1 (stereo not shown),9.52
23,CC(=O)Nc1ccc(OS(=O)(=O)c2ccc(Cl)cc2)cc1,-1.62
24,COc1ccc(CC(=O)Nc2cc(S(=O)(=O)N3CCCCC3)ccc2N2CCN(C)CC2)cc1,-7.26
25,CN(CC1CCCCO1)C(=O)c1cc(COc2ccc(F)cc2Cl)on1 (stereo not shown),-74.4
26,CCCN1C2=NCCN2c2ccccc21.Cl,0.0662
27,CCN(C1CCCCC1)S(=O)(=O)CCNC(=O)c1ccccc1,2.25
28,Cc1c(C(C)(C)C)s/c(=N/S(=O)(=O)c2ccccc2)n1C,12.6

row,SMILES,"hERG current change (%, negative = inhibition) at 1uM [%]"
1,CC(CNC(=O)c1ccc(N)cc1)NC(=O)c1ccc(N)cc1 (stereo not shown),12
2,CCCN1CCN(CCCNC(=O)C2CCN(c3nnc(-n4c(C)ccc4C)s3)CC2)CC1,13.1
3,COc1ccc2[nH]c3c(NCCCOC(C)C)ncnc3c2c1,22.8
4,Fc1cccc(Cc2noc(CN3CCCCC3CCc3ccccn3)n2)c1 (stereo not shown),13.2
5,Cc1ccccc1C(=O)Nc1c(C(=O)N(CCN(C)C)Cc2ccco2)oc2ccccc12,-81.1
6,OC(c1ccccc1)(c1ccc(Cl)cc1)C1CN2CCC1CC2 (stereo not shown),-11.9
7,CC1(C)CC(=O)c2cc(OCC(=O)NCCCN3CCN(c4ccc(F)cc4)CC3)ccc2O1,-60.3
8,O=C(N1CCOCC1)N1c2ccccc2CC(N2CCOCC2)c2ccccc21 (stereo not shown),17
9,O=C(NCc1cccnc1)Nc1ccc(Cl)cc1,-18.3
10,O=C(NNc1ccc(-c2csnn2)cc1)c1ccccc1C(F)(F)F,9.16
11,N#Cc1ccc(CN2CCN(C(=O)c3ccc(S(=O)(=O)N4CCCCCC4)cc3)CC2)cc1,-5.24
12,CCn1c(=N)c(C(=O)NCCCOC)cc2c(=O)n3cccc(C)c3nc21,-47
13,CCc1ccccc1N(CC(=O)NC1CCCCC1)C(=O)CCC(=O)Nc1ccccn1,12.3
14,O=C(CSc1nc2c(sc3ccccc32)c(=O)n1Cc1ccco1)NCC1CCCO1 (stereo not shown),-0.521
15,COc1ccc(O)c(CN2CCN(CCCc3ccccc3)C(CCO)C2)c1 (stereo not shown),-21.7
16,Cc1ccc(S(=O)(=O)N(CC(O)CN2CCCCC2)c2cccc([N+](=O)[O-])c2)cc1 (stereo not shown),-73.1
17,Cl.OC(COCc1ccc(Cl)cc1)CN1CCc2ccccc2C1 (stereo not shown),-27.3
18,CC1(C)Cc2c(cnn2-c2ccc(F)cc2)C(NC(=O)C2=NNC(=O)CC2)C1 (stereo not shown),-52.1
19,Nc1cccc(Oc2ccc([N+](=O)[O-])cc2)c1,7.1
20,COc1ccc(N2CCN(C(=O)c3nc4nc(C)cc(C)n4n3)CC2)cc1,7.39
21,COc1ccc(-n2cnnc2SCC(=O)N2CCN(S(=O)(=O)c3ccccc3)CC2)cc1,1.1
22,COc1cccc(C(=O)N2CCN(C3CCC(c4ccccc4)CC3)CC2)c1OC.O=C(O)C(=O)O (stereo not shown),3.34
23,COc1ccc(N2CCN(CC(O)COc3ccc(F)cc3)CC2)cc1.Cl (stereo not shown),-47.8
24,CCCc1cc(C(=O)O)c2ccccc2n1,-0.521
25,Cc1cc(C)n(CC(O)CN(c2ccccc2)S(=O)(=O)c2ccc3ccccc3c2)n1 (stereo not shown),6.41
26,Cn1c(CSCc2ccccc2)nnc1SCC(=O)Nc1nccs1,-17.6
27,COc1cc(OC)c(NC(=S)NCc2ccc(F)cc2)cc1Cl,8.5
